# Among all 48,000 compounds or so, about 13,000 (27%) showed an effect of 50% or more. Some of the results follow.
# Tested on: Wolbachia pipientis
# Assay: Anti-Wolbachia Cell-Based Screen
# Format: functional
# Parameters: scale not given: in the data most compounds retested in dose-response had high values
# Details: 5 µM
row,Compound,Percent Effect
1,CCOCCN1CCN(Cc2nnc(C3CC3)o2)CC1CC (stereo not given),2.687%
2,CN1CCC(Cc2cc(Nc3ccccn3)ncn2)CC1,68.08%
3,Cc1ccc(CN(C(=O)C(C)S(C)(=O)=O)C2CC2)cc1C (stereo not given),-15.47%
4,O=C(NCc1ccncc1)c1ccc(Cl)cc1F,1.231%
5,CCc1nccn1-c1cncc(C2CCCN2Cc2ccccc2)n1 (stereo not given),119.3%
6,COCC(=O)N1CCc2c(nnn2C)C1COCCN1CCCC1.O=C(O)C(F)(F)F (stereo not given),-0.9958%
7,O=C(NCc1ccccn1)[C@H]1COC[C@H]2CN(c3ncccn3)C[C@H]21.O=C(O)C(F)(F)F.O=C(O)C(F)(F)F,6.701%
8,Cc1ccc(O)c(CN2CCc3nc(-c4cccnc4)nc(O)c3C2)c1,101.6%
9,O=C(O)C(F)(F)F.O=c1ccc2c([nH]1)CCC(NCc1ccc(F)cc1)C2 (stereo not given),112.4%
10,Cc1n[nH]c(NC(=O)c2ccc(COCC(F)(F)F)cc2)c1C,90.05%
11,CCN(Cc1ncc(C(C)(C)C)o1)Cc1ccccc1C,-27.71%
12,CN1CCOC(C(=O)Nc2ccc3c(c2)nc(C2CC2)n3C)C1 (stereo not given),-8.812%
13,CS(=O)(=O)NC[C@@H]1OC[C@H]2CN(C(=O)c3ccccn3)CC[C@H]21.O=C(O)C(F)(F)F,-10.63%
14,CC(C)c1cc(C(=O)N(c2ccc(F)cn2)C2CCOCC2)on1,-4.853%
15,c1cnn(Cc2nnc3n2CCCN(c2nccs2)C3)c1,-8.945%
16,CCNc1ncc(C(=O)NC(CCN(C)C)c2ccccc2)cn1 (stereo not given),13.66%
17,CC(=O)Nc1ccc(CC(=O)N2CC(S(=O)(=O)C3CCCCC3)C2)cc1,1.653%
18,CNc1cc(C)nc(-c2cc(NC3CCNCC3)nc3[nH]ccc23)n1,81.74%
19,CS(=O)(=O)C1CCN(S(=O)(=O)Cc2cccc(F)c2)CC1,-8.016%
20,CC(=O)N1CCN(c2ccccc2CNc2cncc(C)c2)CC1,-7.391%
21,COCCN(C(=O)c1ccc(OC)cc1)c1ccc(C#N)cc1,3.07%
22,CN(C)C(=O)Cc1ccc(NCc2nccn2C)cc1,-22.63%
23,CCOc1ccc(NC(=O)NCc2cccnc2OCC)cc1,105.6%
24,COC1COC2(CCN(C(=O)c3ncccn3)CC2)C1 (stereo not given),-17.92%
25,CN(Cc1ccc(F)cc1)C(=O)NCc1nnc2n1CCC2,105%

row,Compound,Percent Effect
1,CCc1nnc(C2Cc3ccccc3CN2Cc2nc(C3CC3)no2)o1 (stereo not given),-3.635%
2,CC(C)Oc1ncccc1CNC(=O)c1cc[nH]n1,6.018%
3,CC(C)c1n[nH]c(C2CN(C(=O)c3csnn3)CCO2)n1 (stereo not given),4.906%
4,CN1CCC(N2CC[C@H](c3nc4ccc(C(F)(F)F)cc4[nH]3)C2)CC1,-1.878%
5,c1c[nH]c2nc(C3CCNC3)nc-2c1 (stereo not given),89.57%
6,CO[C@H]1CN(C(C)C)C[C@@H]1NC(=O)c1cc(COc2ccccc2)[nH]n1,-19.38%
7,Cc1nnc(SCCCNC(=O)Cc2ccc3c(c2)OCO3)s1,-3.831%
8,CCOCCn1nc(C)cc1C(=O)N1CC[C@](C)(O)[C@H](C)C1,-22.18%
9,CCOc1ccc(OCC)c(NCc2cc(C)on2)c1,-0.4612%
10,CSc1ncc(Cl)c(C(=O)NC(Cc2ccccc2)C(=O)O)n1 (stereo not given),98.91%
11,Cc1ccc(CN2CCc3ncnc(-c4cccnc4)c3CC2)o1.O=C(O)C(F)(F)F.O=C(O)C(F)(F)F,-3.02%
12,COCCN1CCC(CN(CC2CCCO2)C(=O)Cn2cccn2)CC1 (stereo not given),105.2%
13,O=C(NC1CC1)[C@H]1C[C@H]2OCC[C@H]2N(Cc2ccco2)C1,-4.068%
14,Cc1nc(CN(C)C2CCN(CCCOc3ccccc3C)C2)no1 (stereo not given),109.1%
15,CN(Cc1ccc(Cl)cc1)S(=O)(=O)N(C)Cc1cnn(C)c1,-1.179%
16,COCC(=O)N1CCC[C@]2(C(=O)N(C)C)CN(c3ccccn3)C[C@@H]2C1.O=C(O)C(F)(F)F,-6.724%
17,CCC(O)CN(Cc1ccccc1)S(=O)(=O)c1cnc(C)s1 (stereo not given),-9.422%
18,Cc1ccc(CN2CCN(c3cc(NCCO)ncn3)CC2CCO)o1 (stereo not given),-3.553%
19,Cc1nc2c(c(NCC(=O)NC(C)C)n1)Cc1ccccc1OC2,92.9%
20,CC(=O)N1CCCn2nc(CNS(=O)(=O)N3CCCCCC3)cc2C1,-0.4584%
21,Cc1ccc(C(=O)N2CCn3cnc(COCC4CC4)c3C2)cn1.O=C(O)C(F)(F)F,-1.031%
22,CCCn1ncc(CN2C[C@@H]3CCCN3C[C@@H]2CCSC)c1C,-13.92%
23,Cc1nn(C)c(C)c1-c1nccnc1CC1CCNCC1,110.6%
24,Cc1c(I)cccc1C(=O)NCc1nnc[nH]1,-11.57%
25,Cc1cc(-c2nn(C)c(Cl)c2CN2CCCCC(N)C2)no1 (stereo not given),-8.809%

# From ChEMBL document CHEMBL3988442, “University of Dundee, Small-Polar-MMV Screening Library” (2021)
